Assay outcomes from PubChem BioAssay.
Compounds with a hit are over-represented: about 2.1% of the library has one in this group of screens.
FUS yeast rescue: FUS proteinopathy suppression in yeast; S. cerevisiae FUS-expressing, growth rescue, OD600, 24 h; Potency, µM (doses to about 76.6 µM), usual class: activators; hit rate 0.24% among 390,000;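 note: plate controls were DMSO vehicle for no effect and reference control for full effect; nearly all actives have a fitted effect of over 55% in size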
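Yeast expressing FUS under galactose induction, OD 0.005 in 2% galactose medium; compounds in a dilution series, 24 h at 30C. Growth rescue by absorbance at 600 nm; CP55940 positive control, DMSO negative.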
TDP43 rescue: rescues yeast growth from TDP-43 toxicity. AID 652104. hit rate 1.8% among 410,000. Potency, µM (series often up to 46.1 µM), for inactives: top-dose growth rescue (activation), most hits filed as activators. TDP-43 expressing yeast growth rescue, BacTiter-Glo, 24 h; note: % of control where 0% means no effect; nearly all actives have a fitted effect of over 50% in size
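In this qHTS, compounds that restore growth of yeast expressing TDP-43 appear as activators. Cells (OD600=0.02, galactose medium, raffinose-pregrown) are incubated with compound 24 hr at 30 deg C and growth is quantified by BacTiter-Glo.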
aSyn rescue: inhibitors of alpha-synuclein toxicity in yeast; Yeast expressing alpha-synuclein, growth rescue, BacTiter-Glo, 24 h; Potency, µM (titrated, usually from 46.1 µM), without a hit: at the top dose growth rescue (activation), actives largely listed as activators; hit rate 0.14% among 370,000; AID 652106; note: % of control where 0% means no effect; nearly all actives have a fitted effect of over 65% in size
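Readout is rescue of growth in alpha-synuclein-expressing yeast, so inhibitors of toxicity appear as activators. Growth after 24 hr at 30 deg C in galactose medium is quantified by luminescence.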
Abeta yeast res: compounds reversing amyloid beta toxicity in yeast | yeast expressing A-beta42, growth rescue, OD600, 48 h; response scale: 0% DMSO, 100% iron-clioquinol control | Potency, µM (series often up to 46.1 µM), most hits filed as activators | hit rate 0.063% among 410,000; note: nearly all actives have a fitted effect of over 55% in size
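Yeast growth medium received pinned compounds, then yeast cells expressing toxic A-beta were added; plates incubated at 30 C for 48 hr. Growth read as absorbance at 600 nm, normalized to DMSO and equimolar FeCl3 plus clioquinol controls.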
Active calls of the source: *; i = inactive; ? = inconclusive; . = no result shown; [ ] = another dose, or the depositor's remark. Calls come from the whole dose curve; as a rule, active = well fitted curve in the direction sought with a large enough effect; inconclusive = small, poorly fitted or top-dose-only effect, or another doubt; inactive = no such curve, though single readings can be large; an effect the other way counts as inactive or inconclusive. Potency is the fitted concentration of half-maximal effect.

SMILES	FUS yeast rescue	TDP43 rescue	aSyn rescue	Abeta yeast res
O=C(CCCn1ncn2c(cc3occc32)c1=O)N1CCc2ccccc2C1	i	20%	0%	i
Cc1csc2ncc(C(=O)NCc3ccccc3Cl)c(=O)n12	i	22µM*	-1%	i
Cc1ccc2c(c1)-c1c(cnn1CC(=O)NCCc1ccccc1F)CO2	i	.	.	.
Cc1cccc(C(=O)O/N=C(\N)c2ccccn2)c1	i	13µM*	-24%	i
CSc1nnc(Nc2ccccc2C)s1	i	11µM*	3%	i
O=[N+]([O-])c1nn(-c2ccc3c(c2)OCCO3)n(O)c1=NCCCO	i	1%	0%	i
Cc1onc(-c2c(F)cccc2Cl)c1C(=O)c1ccc(F)cc1	i	13µM*	16%	i
Cc1ccc(NC(=O)C2CCCN2S(=O)(=O)c2cccc3cccnc23)cc1C (stereo not given)	i	25%	.	i
O=C(NCCc1ccc(F)cc1)c1cc(=O)c2ccccc2o1	i	22µM*	14%	i
O=C(O)Cc1ccc(NC(=S)Nc2cccc(Cl)c2Cl)cc1	?	-9%	12%	i
Cc1ccc(-c2cnc(C3CC3)o2)cc1S(=O)(=O)Nc1ccccc1	i	32µM*	?	i
COC(=O)C1CN(Cc2ccccc2)CCS(=O)(=O)N1Cc1cn(Cc2ccccc2Br)nn1 (stereo not given)	14µM*	.	.	.
O=C(CCC(=O)c1cccs1)OCc1ccc([N+](=O)[O-])cc1	i	11µM*	0%	i
C#CCOCCOCCOCCNc1nc(N2CCN(C(=O)CCCCCCCCCCNC(=O)[C@H](CCC(=O)O)n3cc(CCCCCN)nn3)CC2)nc(N2CCN(C(=O)CCCCCCCCCCNC(=O)[C@@H]([C@H](C)O)n3cc(C)nn3)CC2)n1	13µM*	-16%	-10%	i
COc1ccccc1CN(Cc1cc2cc(C)ccc2[nH]c1=O)Cc1nnnn1Cc1ccco1	16µM*	-2%	14%	i
CN(Cc1ccccc1)C(=O)Cn1c(=O)c2cccn2c2ccc(F)cc21	i	16%	.	i
O=S(=O)(NCc1ccccc1Cl)c1ccc(-c2cnc(C3CC3)o2)cc1	i	22µM*	.	i
Cc1ccccc1CS(=O)(=O)Cc1ccc(C(=O)Nc2cccc(Cl)c2F)o1	i	.	.	.
N[C@H](C(=O)O)[C@H](Cc1ccccc1)C(=O)O	.	.	4%	.
O=C(CC1C(=O)OCCN1Cc1ccccc1)Nc1cccc(Cl)c1 (stereo not given)	i	18µM*	.	i
CC(C)C(=O)N1CCN(c2ccc([N+](=O)[O-])cc2Cl)CC1	.	?	-9%	i
COc1ccc(C=O)cc1COc1ccc([N+](=O)[O-])c(C)c1	i	?	23%	i
COC(=O)c1sccc1S(=O)(=O)N(CC(=O)Nc1ccccc1C)c1ccc(Cl)cc1	32µM*	-10%	.	i
CCOc1ccc(C(=O)Nc2ccccc2CC)cc1[N+](=O)[O-]	i	28µM*	-2%	?
Cc1ccc(-c2cc(-c3ccccc3Cl)[nH]n2)c(O)c1	i	-1%	-49%	i
SMILES	FUS yeast rescue	TDP43 rescue	aSyn rescue	Abeta yeast res
Cc1ccc(/C(N)=N/OC(=O)c2ccco2)cc1	i	?	-18%	i
COc1ccc2[nH]cc(C(C)c3ccccc3O)c2c1 (stereo not given)	i	.	.	.
COc1ccc(C(=S)N2CCOCC2)cc1OC(=O)c1ccc([N+](=O)[O-])cc1[N+](=O)[O-]	i	22µM*	7%	i
Cc1ccc(CNC(=O)c2oc3ccc(S(=O)(=O)N4CCC5(CC4)OCCO5)cc3c2C)cc1	25µM*	-8%	4%	i
N/C(Cc1ccc([N+](=O)[O-])cc1)=N\OC(=O)c1ccccc1F	i	11µM*	1%	i
CCCn1c(CC)nc([N+](=O)[O-])c1S(=O)(=O)c1ccccc1	i	25µM*	6%	i
COC(=O)c1ccccc1NC(=O)CCc1ccccc1	i	10µM*	-3%	i
O=C(c1ccco1)N1CCN(S(=O)(=O)c2cc(Cl)ccc2Cl)CC1	i	18µM*	13%	i
O=C(CN1C(=O)C2CCCCN2C(=O)c2ccccc21)N1CCCC1 (stereo not given)	i	.	.	.
COc1ccccc1N(CC(O)COc1c(C)cc(C)cc1C)S(=O)(=O)c1ccccc1 (stereo not given)	.	18µM*	24%	i
O=C(CNCc1ccccc1)Nc1ccccc1-c1ccccc1	i	-1%	0%	i
CC(C)(C)C(=O)O/N=C(\N)c1c(Cl)cccc1Cl	i	13µM*	3%	i
CC(C)N1CCCCC(NC(=O)c2ccc(-c3ccccc3)cc2)C1=O (stereo not given)	i	.	.	.
O=C(COC(=O)c1cccc(Oc2ccccc2)c1)NCc1ccco1	i	16µM*	16%	?
C[C@H](NS(=O)(=O)OCC(Cl)(Cl)Cl)C1CC1c1ccccc1 (stereo not given in full)	i	22µM*	-4%	i
CCOC(=O)c1ccc(NC(=O)c2nn(C)c3c2COc2ccccc2-3)cc1	i	12%	.	i
COc1ccc(-c2noc(-c3cc(C(C)C)[nH]n3)n2)cc1	i	20µM*	.	?
CN(C)[C@H]1CCN(c2cccc3c2S(=O)(=O)N2CC[C@@H](C2)O3)C1	i	.	.	.
CCOC(=O)c1nnn(-c2nc(N3CCCC3)nc(N3CCCC3)n2)c1-c1ccccc1	i	30%	-8%	i
Cc1ccc(-c2nnc(SCC(=O)Nc3ccc4c(c3)OCCO4)n2-c2ccc(Cl)cc2)cc1	i	.	.	.
COc1cccc(OC)c1C(=O)Nc1cccc(-c2cn3ccsc3n2)c1	i	9%	.	i
O=C(CSC1=NCCS1)Nc1ccc(S(=O)(=O)NC2CCCCC2)cc1	40µM*	-24%	3%	i
COc1ccc(/C=N/N2CCOCC2)cc1COc1ccc(Cl)cc1	.	16µM*	3%	i
CCn1cc(S(=O)(=O)c2ccc(C)cc2)c(=O)c2cc(OC)ccc21	i	0%	-6%	i
O=C(NCc1cccnc1)/C(=C/c1ccccc1)NC(=O)c1ccccc1	i	13%	0%	i
COc1cc(OC)cc(-n2c(=O)c3ccccc3n(CC(=O)NCCc3ccc(OC)c(OC)c3)c2=O)c1	i	3%	.	i
CCCOc1ccc(F)cc1-c1cc(C(=O)Nc2ccc(OC)cc2C)[nH]n1	i	25µM*	-9%	i
